Test results taken from paper PMC5540273 (PLoS ONE, 2017).
Read-outs that look alike come from different tables or passages of the source.

Key:
[1] = system: T1, MEK5; conditions: concentration: 1 μM, replicates: in singlicate; n = 1
T1 construct: gene MAP2K5

[2] = system: T2, MEK6; conditions: concentration: 1 μM, replicates: in singlicate; n = 1
T2 construct: gene MAP2K6

[3] = system: MELK; conditions: concentration: 1 μM, replicates: in singlicate; n = 1
[4] = system: MERTK; conditions: concentration: 1 μM, replicates: in singlicate; n = 1
[5] = system: MET; conditions: concentration: 1 μM, replicates: in singlicate; n = 1
[6] = system: T3, MINK; conditions: concentration: 1 μM, replicates: in singlicate; n = 1
T3 construct: gene MINK1

[7] = system: MKK7; conditions: concentration: 1 μM, replicates: in singlicate; n = 1
[8] = system: MKNK1; conditions: concentration: 1 μM, replicates: in singlicate; n = 1
[9] = system: MKNK2; conditions: concentration: 1 μM, replicates: in singlicate; n = 1
[10] = system: T4, MLCK; conditions: concentration: 1 μM, replicates: in singlicate; n = 1
T4 construct: gene MYLK3

[11] = system: T5, MLK1; conditions: concentration: 1 μM, replicates: in singlicate; n = 1
T5 construct: gene MAP3K9

[12] = system: MLK2; conditions: concentration: 1 μM, replicates: in singlicate; n = 1
[13] = system: MLK3; conditions: concentration: 1 μM, replicates: in singlicate; n = 1
[14] = system: MRCKA; conditions: n = 1
[15] = system: T6, MRCKB; conditions: concentration: 1 μM, replicates: in singlicate; n = 1
T6 construct: gene CDC42BPB

[16] = system: MST1R; conditions: concentration: 1 μM, replicates: in singlicate; n = 1
[17] = system: T7, MST1; conditions: concentration: 1 μM, replicates: in singlicate; n = 1
T7 construct: gene STK4

[18] = system: T8, MST2; conditions: concentration: 1 μM, replicates: in singlicate; n = 1
T8 construct: gene STK3

[19] = system: T9, MST3; conditions: concentration: 1 μM, replicates: in singlicate; n = 1
T9 construct: gene STK24

[20] = system: MST4; conditions: concentration: 1 μM, replicates: in singlicate; n = 1
[21] = concentration: 1 μM, replicates: in singlicate
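Also: KINOMEscan kinase panel screen.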

COc1ccc(-c2coc3ccc(-c4nnc(SCc5ccc(OC)c(C(F)(F)F)c5)o4)cc23)cc1
%Inh [1]: 4% | %Inh [2]: 0% | %Inh [3]: 20% | %Inh [4]: 11% | %Inh [5]: 13% | %Inh [6]: 26% | %Inh [7]: 14% | %Inh [8]: 0% | %Inh [9]: 1% | %Inh [10]: 0% | %Inh [11]: 14% | %Inh [12]: 0% | %Inh [13]: 0% | %Inh [14, 21]: 0% | %Inh [15]: 0% | %Inh [16]: 0% | %Inh [17]: 32% | %Inh [18]: 11% | %Inh [19]: 17% | %Inh [20]: 0%

C[C@@H]1CC[C@@H](C(=O)Nc2ccccc2)CN1c1cc(-c2ccc3c(N)n[nH]c3c2)nc(N)n1 [GSK2286062]
%Inh [1]: 4% | %Inh [2]: 8% | %Inh [3]: 31% | %Inh [4]: 39% | %Inh [5]: 0% | %Inh [6]: 9% | %Inh [7]: 0% | %Inh [8]: 0% | %Inh [9]: 12% | %Inh [10]: 16% | %Inh [11]: 7% | %Inh [12]: 0% | %Inh [13]: 13% | %Inh [14, 21]: 0% | %Inh [15]: 0% | %Inh [16]: 26% | %Inh [17]: 0% | %Inh [18]: 0% | %Inh [19]: 11% | %Inh [20]: 0%

c1ccc(-c2cnc3nccnn23)cc1 [AH20685]
%Inh [1]: 0% | %Inh [2]: 0% | %Inh [3]: 0% | %Inh [4]: 0% | %Inh [5]: 0% | %Inh [6]: 0% | %Inh [7]: 0% | %Inh [8]: 2% | %Inh [9]: 11% | %Inh [10]: 9% | %Inh [11]: 0% | %Inh [12]: 0% | %Inh [13]: 0% | %Inh [14, 21]: 0% | %Inh [15]: 0% | %Inh [16]: 38% | %Inh [17]: 5% | %Inh [18]: 0% | %Inh [19]: 0% | %Inh [20]: 0%

C[C@@H](Oc1cc(-n2cnc3cc(-c4ccnc(NCCS(C)(=O)=O)c4)ccc32)sc1C(N)=O)c1ccccc1Cl [GSK907232]
%Inh [1]: 56% | %Inh [2]: 0% | %Inh [3]: 0% | %Inh [4]: 90.9% | %Inh [5]: 36% | %Inh [6]: 1% | %Inh [7]: 0% | %Inh [8]: 0% | %Inh [9]: 7% | %Inh [10]: 0% | %Inh [11]: 14% | %Inh [12]: 20% | %Inh [13]: 42% | %Inh [14, 21]: 0% | %Inh [15]: 8% | %Inh [16]: 57% | %Inh [17]: 64% | %Inh [18]: 0% | %Inh [19]: 0% | %Inh [20]: 4%

CCn1c(-c2nonc2N)nc2c(C#CC(C)(C)O)nc(OC[C@H](N)c3ccccc3)cc21 [GSK943949]
%Inh [1]: 0% | %Inh [2]: 0% | %Inh [3]: 63% | %Inh [4]: 21% | %Inh [5]: 0% | %Inh [6]: 5% | %Inh [7]: 0% | %Inh [8]: 5% | %Inh [9]: 0% | %Inh [10]: 34% | %Inh [11]: 0% | %Inh [12]: 23% | %Inh [13]: 5% | %Inh [14, 21]: 0% | %Inh [15]: 5% | %Inh [16]: 1% | %Inh [17]: 0% | %Inh [18]: 58% | %Inh [19]: 9% | %Inh [20]: 7%

CN1CCN(Cc2cccc(-c3ccc4c(Nc5ccc(Oc6ccccc6)cc5)ccnc4c3)c2)CC1 [GW578342]
%Inh [1]: 100% | %Inh [2]: 0% | %Inh [3]: 16% | %Inh [4]: 0% | %Inh [5]: 5% | %Inh [6]: 9% | %Inh [7]: 7% | %Inh [8]: 8% | %Inh [9]: 51% | %Inh [10]: 1% | %Inh [11]: 4% | %Inh [12]: 5% | %Inh [13]: 4% | %Inh [14, 21]: 0% | %Inh [15]: 0% | %Inh [16]: 35% | %Inh [17]: 12% | %Inh [18]: 0% | %Inh [19]: 3% | %Inh [20]: 0%

COc1cc(Nc2nccc(N3CCC(NC(=O)Nc4cccc(C(C)=O)c4)C3)n2)cc(OC)c1OC (stereo not drawn) [GSK1379753]
%Inh [1]: 99.6% | %Inh [2]: 0% | %Inh [3]: 0% | %Inh [4]: 23% | %Inh [5]: 12% | %Inh [6]: 0% | %Inh [7]: 0% | %Inh [8]: 9% | %Inh [9]: 62% | %Inh [10]: 0% | %Inh [11]: 48% | %Inh [12]: 0% | %Inh [13]: 45% | %Inh [14, 21]: 18% | %Inh [15]: 0% | %Inh [16]: 36% | %Inh [17]: 89% | %Inh [18]: 31% | %Inh [19]: 2% | %Inh [20]: 0%

CCn1c(-c2nonc2N)nc2c(C#CC(C)(C)O)ncc(OCCCCN)c21.O=C(O)C(F)(F)F.O=C(O)C(F)(F)F [GSK507274]
%Inh [1]: 0% | %Inh [2]: 0% | %Inh [3]: 1% | %Inh [4]: 30% | %Inh [5]: 0% | %Inh [6]: 0% | %Inh [7]: 0% | %Inh [8]: 0% | %Inh [9]: 11% | %Inh [10]: 13% | %Inh [11]: 0% | %Inh [12]: 0% | %Inh [13]: 0% | %Inh ([14]; 1 µM): 17% | %Inh [15]: 5% | %Inh [16]: 33% | %Inh [17]: 3% | %Inh [18]: 0% | %Inh [19]: 0% | %Inh [20]: 2%

Cl.c1ccc(-c2ccc3c(Nc4ccc5[nH]ncc5c4)ccnc3c2)nc1 [GW440137]
%Inh [1]: 89% | %Inh [2]: 0% | %Inh [3]: 15% | %Inh [4]: 0% | %Inh [5]: 0% | %Inh [6]: 43% | %Inh [7]: 0% | %Inh [8]: 5% | %Inh [9]: 18% | %Inh [10]: 15% | %Inh [11]: 0% | %Inh [12]: 27% | %Inh [13]: 11% | %Inh [14, 21]: 9% | %Inh [15]: 0% | %Inh [16]: 43% | %Inh [17]: 0% | %Inh [18]: 28% | %Inh [19]: 0% | %Inh [20]: 3%
